Screening data from PubChem BioAssay.
Most compounds without a hit are left out; they make up all but 6.2% or so of the library.
KB-3-1 cytotox: KB-3-1 parental cell cytotoxicity. KB-3-1 viability, CellTiter-Glo ATP luminescence, 72 h. Potency, µM (doses to about 46.1 µM), actives largely listed as cytotoxic. hit rate 1.4% among 400,000; also: % is scaled to controls: 0 for no effect and ±100 for the full control effect; nearly all actives have a fitted effect of over 60% in size
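KB-3-1 parental drug-naive adenocarcinoma cells in DMEM/10% FBS, incubated 72 h at 37 C with pin-transferred compounds across a concentration series. Viability by CellTiter-Glo luminescence; concentration-response curves fitted after normalization.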
HT1080-NT tox: kills 2HG-producing HT-1080-NT fibrosarcoma cells; HT-1080-NT fibrosarcoma viability, CellTiter-Glo ATP luminescence, 48 h; Potency, µM (series often up to 46.1 µM), for the others: at the top dose activity, negative = less viability, actives largely listed as cytotoxic; hit rate 1.6% among 360,000; AID 686970;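 also: NT is the 2HG producing partner of a matched IDH1 knockdown line; 0% = DMSO-treated cells and -100% = media-only wells without cells; nearly all actives have a fitted effect of over 55% in size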
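Toxicity toward the 2HG-producing NT line was scored as %Activity, normalised to DMSO and no-cell wells, from CellTiter-Glo luminescence after 48 hours' treatment.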
KB-V1 cytotox: KB-V1 MDR subline cytotoxicity. Potency, µM (doses to about 46.1 µM), actives largely listed as cytotoxic. KB-V1 MDR cells viability, CellTiter-Glo, 72 h. hit rate 3.4% among 400,000; also: % is scaled to controls: 0 for no effect and ±100 for the full control effect; nearly all actives have a fitted effect of over 60% in size
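Readout: CellTiter-Glo luminescence, 10 min after addition. Cells: KB-V1 MDR subline, 72 h at 37 degrees C with compound. Analysis: corrected, normalized data fitted to concentration-effect curves.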
S2 tox: cell viability loss in ATXN counter-screen; AID 651635; Potency, µM (series often up to 56.7 µM), actives largely listed as cytotoxic; S2 cells (HEK-293 line with an ATXN2-luciferase reporter) viability, CellTiter-Fluor protease fluorescence, 24 h; hit rate 0.49% among 400,000; also: nearly all actives have a fitted effect of over 40% in size
ATXN2 expr inh: reduces ATXN2 reporter expression in HEK-293 cells; HEK-293 ATXN2-luciferase reporter, luminescence, 24 h; Potency, µM (highest dose often 57 µM), inactives show top-dose activity change, negative = inhibition, hits mostly inhibitors; hit rate 0.72% among 360,000; AID 1745845; also: % is scaled to controls: 0 for no effect and ±100 for the full control effect; nearly all actives have a fitted effect of over 55% in size
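qHTS (up to 57 uM final) was run with 24 h compound exposure of reporter cells at 37 °C. Each well was multiplexed: SteadyGlo luminescence measured ATXN2-luciferase expression after a fluorogenic Gly-Phe-AFC viability readout (25 uM final).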
HT1080 IDH1KD tx: toxicity to HT-1080 IDH1 knockdown cells (counter line); Potency, µM (doses to about 46.1 µM), without a hit: at the top dose activity, negative = toxicity, actives largely listed as cytotoxic; hit rate 2% among 360,000; AID 686971; HT-1080 IDH1 knockdown viability, ATP luminescence, 48 h;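 also: 0% = DMSO wells and -100% = cell-free medium wells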
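In this qHTS, HT-1080 cells depleted of IDH1 are exposed for 48 h at 37 °C to compound titrations. Toxicity is scored from CellTiter-Glo luminescence, with DMSO as full viability and medium alone as none.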
Numbers without * were called inactive; i = inactive; u = inconclusive; x = no result given. Calls follow the shape of the dose curve; as a rule, active = well fitted curve in the direction sought with a large enough effect; inconclusive = small, poorly fitted or top-dose-only effect, or another doubt; inactive = no such curve, though single readings can be large; an effect the other way counts as inactive or inconclusive. Potency is read from the fitted curve at half-maximal effect.

SMILES | KB-3-1 cytotox | HT1080-NT tox | KB-V1 cytotox | S2 tox | ATXN2 expr inh | HT1080 IDH1KD tx
COc1ccc(CCNC(=O)c2cc(Nc3cc(C)cc(C)c3)nc3ccccc23)cc1OC | u | x | i | u | -38.8% | x
CCN(CC)CCCN=C1N[C@@H](c2cccc(C(F)(F)F)c2)C(C(=O)OC)=C(C)N1CC | u | u | i | 22.4µM* | u | u
CN(C)CCCNc1c2ccccc2nc2ccccc12 | 1.64µM* | 4.11µM* | 11.6µM* | u | u | 5.17µM*
CC1CCc2nc(NC(=O)CN3CCN(Cc4ccc5c(c4)OCO5)CC3)sc2C1 (centres undefined) | u | u | i | i | -18.2% | u
CCOC(=O)c1c(C(F)(F)F)cc(-c2ccc(F)cc2)nc1C | i | 10.2% | i | i | 3.8% | 12.0%
COc1ccc(-c2[nH]ncc2N=Nc2cc(C)cc(C)c2)cc1 | u | 18.4µM* | u | u | -39.0% | 20.6µM*
Cc1ccc(NC(=O)c2cnn3c(C(F)F)cc(-c4ccccc4)nc23)c(C)c1 | i | x | i | i | 7.8% | x
O=C(NCCOc1ccccc1F)c1cc([N+](=O)[O-])ccc1N1CCOCC1 | u | 6.51µM* | i | u | -22.9% | 8.2µM*
COc1ccc2[nH]cc(CCN3C(=O)CCC3=O)c2c1 | i | 17.5% | u | i | -0.5% | 20.1%
C#CC(C)(CC)OC(=O)c1ccccc1C(=O)O (centres undefined) | x | x | x | i | 7.2% | x
CCc1nnc(NC(=O)c2ccc(S(=O)(=O)N3CCCc4ccccc43)cc2)o1 | i | u | u | u | u | 7.08µM*
O=C(NCCN1CCN(c2ccccc2)CC1)Nc1cccc(Cl)c1 | i | 20.6µM* | i | i | 0.3% | 18.4µM*
CS(=O)(=O)c1ccc(S(=O)CC(=O)OCc2ccccc2)c([N+](=O)[O-])c1 (centres undefined) | i | 5.8µM* | i | x | u | 4.11µM*
Cc1cccc(-c2nc(CN3CCCC(C(=O)NC4CCCCC4)C3)c(C)o2)c1 (centres undefined) | u | u | 20.6µM* | i | -8.2% | u
NC(=S)n1[nH]c(-c2ccc([N+](=O)[O-])cc2)c(N=Nc2cccc(Cl)c2)c1=O | 20.6µM* | u | u | u | u | u
CCc1nc2ccc(C(=O)NCCc3ccc(OC)c(OC)c3)cc2nc1CC | i | -1.9% | i | i | -10.5% | -1.5%
CC1Oc2ccccc2N(CC(=O)Nc2ccc3c(c2)OCCO3)C1=O (centres undefined) | i | 11.2% | 16.4µM* | i | 17.3% | -24.1%
COc1cccc(CN2CCc3nnc(CCc4ccccc4)n3CC2)c1OC | x | x | x | i | x | x
CC1CCc2c(sc(NC(=O)/C=C/c3cccs3)c2C(=O)O)C1 (centres undefined) | 18.4µM* | 1.9% | i | u | 4.1% | u
CC1CN(c2nc3ccccc3nc2SCC(=O)Nc2cccc(C(F)(F)F)c2)CC(C)O1 (centres undefined) | 23.1µM* | u | i | u | u | -17.3%
CCCc1ccc2oc(C(=O)NCCN3CCCC(O)C3)c(C)c2c1 (centres undefined) | i | u | i | i | 41.0% | 23.1µM*
COCC(C)NC(=O)CCS(=O)(=O)c1nc(-c2ccc(OC)cc2)cc(C(F)(F)F)n1 (centres undefined) | i | u | i | u | u | 23.1µM*
Cc1ccc(NC(=O)c2ccccc2NS(=O)(=O)c2ccc(F)cc2)cc1S(=O)(=O)N1CCCCC1 | u | u | u | i | u | u
COc1ccc(-c2cn3c(C)c(C(=O)N4CCN(c5ccc(F)cc5)CC4)sc3n2)cc1 | i | 7.6% | i | i | 19.3% | 5.6%
Cc1ccc(C)c(NS(=O)(=O)c2ccc(-c3cnc(C4CC4)o3)cc2)c1 | u | 0.103µM* | 0.326µM* | u | x | 0.164µM*
